The results in this text go back to PubChem BioAssay (NCATS).

“And” between values parts separate entries of the source, which are not always exact repeats. Equal values may be shown once. Records with an inconclusive call do not appear. The source made the active and inactive calls. Unless noted, the call rests on the fitted dose curve.

Test [1] in a line: Cell Viability - NIH 3T3 (AID 541; active means well fitted curve in the direction sought with a large enough effect; an effect the other way counts as inactive or inconclusive;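 further: cells exposed to compound for 40 hours; plate controls were DMSO alone for no effect and tamoxifen positive control for full effect; nearly all actives have a fitted effect of over 25% in size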). The settings on record: NIH 3T3 cell viability, qHTS; activity change, negative = cytotoxicity: at 92.2 µM (top of the series). Summed up: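 Cells seeded at 1000/well, rested 5 hr at 37 °C, then dosed and incubated 40 hr at 37 °C. CellTiter-Glo added, 20 min room temperature, luminescence read. AC50 by Hill fit.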
(Quantitative high-throughput screening tests each substance at several concentrations.)

Test [2] has as its target Glucocorticoid receptor (Homo sapiens) (UniProt P04150). The test is described as follows: qHTS assay for small molecule agonists of glucocorticoid receptor signaling (AID 588532; active means well fitted curve in the direction sought with a large enough effect in the signal ratio, with a control signal flat; the % refers to the signal ratio;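 further: 100% = dexamethasone at 0.1 µM and 0% = DMSO only wells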). Conditions: HeLa MMTV-bla, beta-lactamase ratio, agonist, 18 h; stronger effect = higher value; percent of dexamethasone control, DMSO zero. Summed up: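 Agonist-mode qHTS: GRE-driven beta-lactamase in HeLa cells exposed 18 h to titrated compounds (up to 92 uM), then CCF4 ratio read after 2 h at RT; Hill-fitted EC50, efficacy relative to 0.1 uM dexamethasone.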

For test [3] the target is unchanged. In words: qHTS assay for small molecule antagonists of glucocorticoid receptor signaling (AID 588533; active means well fitted inhibition curve with a large enough effect in the signal ratio, with a control signal flat, not every such curve was filed as active; the % refers to the signal ratio;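 further: cells stimulated with 2 nM dexamethasone as agonist; on the % scale 0 is the no-effect control and ±100 the full control effect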). Summed up: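 Antagonist-mode qHTS: compound titrations added to GRE-bla HeLa cells, then dexamethasone 2 nM final; 18 h, 37 C. CCF4 FRET fluorescence normalized to dexamethasone and DMSO; IC50 from Hill fit.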
The target in test [4] is Peroxisome proliferator-activated receptor gamma (Homo sapiens) (UniProt P37231). The test is described as follows: qHTS assay for small molecule antagonists of peroxisome proliferator-activated receptor gamma signaling (AID 588537; active means well fitted inhibition curve with a large enough effect in the signal ratio, with a control signal flat, not every such curve was filed as active; the % refers to the signal ratio;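 further: reporter cells co-stimulated with 50 nM rosiglitazone agonist during compound treatment; % of control where 0% means no effect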). In short, it runs like this: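 Antagonist-mode β-lactamase reporter screen run as a titration series. HEK293 PPARγ-UAS-bla cells are stimulated with rosiglitazone (50 nM final) for 16 h, then CCF4 is read at 460/530 nm. Data are scaled between DMSO and rosiglitazone and fitted to the Hill equation.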
Sequence of Peroxisome proliferator-activated receptor gamma (Homo sapiens) (P37231 whole entry, looked up): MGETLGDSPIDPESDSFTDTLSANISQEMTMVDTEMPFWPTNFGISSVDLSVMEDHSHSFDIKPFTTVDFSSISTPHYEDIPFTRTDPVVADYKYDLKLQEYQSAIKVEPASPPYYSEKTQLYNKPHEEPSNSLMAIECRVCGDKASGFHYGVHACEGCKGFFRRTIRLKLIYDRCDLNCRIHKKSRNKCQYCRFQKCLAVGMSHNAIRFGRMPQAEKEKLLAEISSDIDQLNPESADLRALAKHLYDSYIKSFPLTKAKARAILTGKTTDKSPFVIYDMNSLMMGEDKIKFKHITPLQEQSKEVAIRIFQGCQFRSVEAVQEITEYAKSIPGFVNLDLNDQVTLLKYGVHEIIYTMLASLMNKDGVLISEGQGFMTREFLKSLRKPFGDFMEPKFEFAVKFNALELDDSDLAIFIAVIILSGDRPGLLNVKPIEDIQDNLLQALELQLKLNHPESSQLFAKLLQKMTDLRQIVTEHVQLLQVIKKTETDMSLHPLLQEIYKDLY

Test [5] deals with Thyroid hormone receptor beta (Homo sapiens) (UniProt P10828). The test is described as follows: qHTS assay for small molecule agonists of thyroid hormone receptor beta signaling (AID 588545).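 Further: 0% = DMSO only and 100% = 10 nM T3.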 Summed up:
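Beta-lactamase reporter activity under TR response element control is measured in HEK 293 cells after 18 hrs compound exposure. Signal is ratiometric CCF4 fluorescence, 460/530 nm.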

Test [6] shares this target. The test is described as follows: qHTS assay for small molecule antagonists of thyroid hormone receptor beta signaling (AID 588547; active means well fitted inhibition curve with a large enough effect in the signal ratio, with a control signal flat, not every such curve was filed as active; the % refers to the signal ratio;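 further: cells stimulated with 0.4 nM T3 agonist during compound exposure; on the % scale 0 is the no-effect control and ±100 the full control effect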). The settings on record: TR-UAS-bla HEK293, beta-lactamase ratio, antagonist mode, 18 h. Summed up:
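Inhibition of T3-driven (0.4nM final) beta-lactamase reporter activity was measured over 0.59 nM to 92 uM compound after 18 h at 37 C. The cells were GripTite HEK293 TR-UAS-bla in charcoal/dextran-stripped serum, with CCF4 ratio read-out and IC50 from Hill fits.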

Test [7] is described as follows: qHTS assay for small molecule disruptors of the mitochondrial membrane potential - 5 hr assay (AID 651755). Further: on the % scale 0 is the no-effect control and ±100 the full control effect; nearly all actives have a fitted effect of over 40% in size. In short, it runs like this: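 Membrane-potential dye readout: red aggregate (540 ex/590 em) versus green monomer (490 ex/535 em) fluorescence after 30 min dye loading, following 5 hr compound exposure at 37C of overnight-plated HepG2 cells.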
Test [8] has as its target Tumor necrosis factor (Homo sapiens) (UniProt P01375). In words: qHTS assay to identify small molecules that stimulate Tumor Necrosis Factor-alpha (TNF-alpha) secretion (AID 651757; active means well fitted curve in the direction sought with a large enough effect in the signal ratio; the % refers to the signal ratio; further: 0% is about no effect). In short, it runs like this:
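Human monocytic THP-1 cells are plated, treated with compound and held at 37 C for 17 hrs. Labeled anti-TNF-alpha antibody mixture is then added; after 3 hr at room temperature, TR-FRET signal reports secreted TNF-alpha.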

The nature of test [9]: qHTS assay to identify small molecules that stimulate interleukin-8 (IL-8) secretion (AID 651758; active means well fitted activation curve with a large enough effect in the signal ratio; the % refers to the signal ratio; further: 0% is about no effect). Summed up:
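Secreted IL-8 measured homogeneously by TR-FRET (two labelled anti-IL-8 antibodies, 1-3 h at room temperature) after a 16 h, 37 C compound treatment of THP-1 cells at 2000 cells/well.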

Test [10] can be described thus: qHTS assay for environmental chemicals that activate the Aryl hydrocarbon Receptor (AhR) signaling pathway (AID 651777; active means well fitted curve in the direction sought with a large enough effect; an effect the other way counts as inactive or inconclusive; further: % of control where 0% means no effect; nearly all actives have a fitted effect of over 15% in size). Conditions: 1A2-DRE human hepatoma cells, luciferase, 24 h; activation: stronger effect = higher value. In short, it runs like this:
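Quantitative HTS in stably transfected human liver-derived cells whose luciferase gene sits downstream of the CYP1A2 promoter and dioxin response element. After 24 hr exposure at 37 C, One-Glo luminescence was measured.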

A short description of test [11]: qHTS assay for small molecule agonists of the antioxidant response element (ARE) signaling pathway measured by Nrf2-dependant transcriptional activity (AID 720636; active means well fitted curve in the direction sought with a large enough effect in the repeat runs; an effect the other way counts as inactive or inconclusive; further: % of control where 0% means no effect). In short, it runs like this:
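Quantitative HTS format in HepG2 cells stably expressing an ARE-luciferase reporter; 16 hr compound treatment at 37 C, luciferase signal detected with ONE-Glo.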

Test [12] addresses Bile acid receptor (Homo sapiens) (UniProt Q96RI1). In words: qHTS assay for small molecule agonists of farnesoid X receptor signaling (AID 588527).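 Further: 0% = vehicle basal and 100% = reference agonist.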 Conditions: HEK293T FXR-UAS-bla, beta-lactamase ratio, 16 h; stronger effect = higher value. In short, it runs like this: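 Read-out: beta-lactamase reporter fluorescence with CCF4 substrate in GeneBLAzer FXR-UAS-bla HEK293T cells, after 16 h compound exposure at 37 C. Response scaled between DMSO basal (0%) and chenodeoxycholic acid at 100 uM (100%).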

For test [13], the target named is Peroxisome proliferator-activated receptor delta (Homo sapiens) (UniProt Q03181). The test is described as follows: qHTS assay for small molecule agonists of peroxisome proliferator-activated receptor delta signaling (AID 588534).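 Further: 0% = DMSO basal wells and 100% = positive control agonist at 10 µM.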 Summed up: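 Agonist-mode qHTS; reporter cells, 5 hrs 37 C pre-incubation; compound titration, 18 hrs 37 C; CCF4 dye, 2 hrs RT; fluorescence read. EC50/efficacy via Hill fit.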
Sequence of Peroxisome proliferator-activated receptor delta (Homo sapiens) (Q03181 whole entry, looked up): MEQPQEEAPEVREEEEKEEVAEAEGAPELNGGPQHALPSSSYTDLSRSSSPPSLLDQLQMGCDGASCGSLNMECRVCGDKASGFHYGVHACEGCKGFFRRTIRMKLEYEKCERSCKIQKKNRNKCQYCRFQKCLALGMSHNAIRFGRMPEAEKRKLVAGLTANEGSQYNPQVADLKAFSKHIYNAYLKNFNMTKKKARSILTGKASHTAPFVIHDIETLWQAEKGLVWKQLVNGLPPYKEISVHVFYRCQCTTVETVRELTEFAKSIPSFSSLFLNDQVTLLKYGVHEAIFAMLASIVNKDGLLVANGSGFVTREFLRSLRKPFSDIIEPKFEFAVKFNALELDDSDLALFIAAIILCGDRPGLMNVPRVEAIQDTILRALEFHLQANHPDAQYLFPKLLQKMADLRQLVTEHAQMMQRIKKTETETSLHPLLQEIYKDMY

The nature of test [14]: qHTS assay for small molecule antagonists of peroxisome proliferator-activated receptor delta signaling (AID 588535; active means well fitted inhibition curve with a large enough effect in the signal ratio, with a control signal flat, not every such curve was filed as active; the % refers to the signal ratio;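 on max response: cells co-treated with a PPAR-delta agonist as stimulator during compound exposure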). The settings on record: HEK293T PPARd-UAS-bla, beta-lactamase FRET ratio, 18 h; 460 nm channel. Summed up: (§1)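 Titrations were run on PPAR-delta-UAS-bla HEK293T cells in charcoal/dextran-stripped serum, incubated 18 h at 37 C. CCF4 fluorescence (460/530 nm) after 2 h RT; Hill equation yields IC50 and maximal response.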

Test [15] deals with Peroxisome proliferator-activated receptor delta (Homo sapiens) (UniProt Q03181). Described as above. Summed up: as §1
The target in test [16] is Peroxisome proliferator-activated receptor gamma (Homo sapiens) (UniProt P37231). In words: qHTS assay for small molecule agonists of peroxisome proliferator-activated receptor gamma signaling (AID 588536; active means well fitted curve in the direction sought with a large enough effect in the signal ratio, with a control signal flat, not every such curve was filed as active; the % refers to the signal ratio;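 further: 0% = DMSO basal wells and 100% = rosiglitazone at 2 µM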). In short, it runs like this: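 Beta-lactamase reporter read-out: CCF4 fluorescence (ex 405, em 460/530 nm) after 2 h at RT. HEK293 GeneBLAzer cells were treated for 16 h at 37 C. Hill fits gave EC50 and efficacy versus 2 uM rosiglitazone (100%) and DMSO (0%).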

Test [17] concerns the target Vitamin D3 receptor (Homo sapiens) (UniProt P11473). In words: qHTS assay for small molecule agonists of vitamin D receptor signaling (AID 588543).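 Further: 0% = DMSO basal and 100% = reference agonist control.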 Summed up: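 qHTS in agonist mode: compound titrations stimulate a VDR-driven β-lactamase reporter in HEK293T cells over 16 h at 37 °C. Response normalized to 50 nM 1α,25-dihydroxyvitamin D3 = 100%, DMSO = 0%; Hill fitting gives EC50 and maximal response.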

Test [18] in a line: qHTS assay for small molecule activators of the nuclear factor-kappa B (NF-kB) signaling pathway (AID 651749; active means well fitted activation curve with a large enough effect in the signal ratio; the % refers to the signal ratio; further: % of control where 0% means no effect). The settings on record: NF-kB-bla ME-180 cells, beta-lactamase FRET ratio, 16 h; stronger effect = higher value. Summed up: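 Activation measured after 16 hr compound treatment at 37C, 5% CO2, of 2,000 ME-180 cells/well stably expressing an NF-kB response element–driven beta-lactamase reporter, via FRET-disruption fluorescence.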

In test [19] the target is Nuclear receptor ROR-gamma (Homo sapiens) (UniProt P51449). The test is described as follows: qHTS assay for small molecule antagonists of the retinoid-related orphan receptor gamma (ROR-gamma) signaling pathway (AID 651802; active means well fitted curve in the direction sought with a large enough effect; an effect the other way counts as inactive or inconclusive;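 further: CHO cells with doxycycline-induced ROR-gamma expression; on the % scale 0 is the no-effect control and ±100 the full control effect; nearly all actives have a fitted effect of over 60% in size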). Summed up: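 Steps: cells dispensed; compound or DMSO transferred by pin tool; doxycycline added to induce the ROR response element-driven luciferase; plates held 16hr at 37C; ONE-Glo added and luminescence measured.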
Sequence of Nuclear receptor ROR-gamma (Homo sapiens) (P51449 whole entry, looked up): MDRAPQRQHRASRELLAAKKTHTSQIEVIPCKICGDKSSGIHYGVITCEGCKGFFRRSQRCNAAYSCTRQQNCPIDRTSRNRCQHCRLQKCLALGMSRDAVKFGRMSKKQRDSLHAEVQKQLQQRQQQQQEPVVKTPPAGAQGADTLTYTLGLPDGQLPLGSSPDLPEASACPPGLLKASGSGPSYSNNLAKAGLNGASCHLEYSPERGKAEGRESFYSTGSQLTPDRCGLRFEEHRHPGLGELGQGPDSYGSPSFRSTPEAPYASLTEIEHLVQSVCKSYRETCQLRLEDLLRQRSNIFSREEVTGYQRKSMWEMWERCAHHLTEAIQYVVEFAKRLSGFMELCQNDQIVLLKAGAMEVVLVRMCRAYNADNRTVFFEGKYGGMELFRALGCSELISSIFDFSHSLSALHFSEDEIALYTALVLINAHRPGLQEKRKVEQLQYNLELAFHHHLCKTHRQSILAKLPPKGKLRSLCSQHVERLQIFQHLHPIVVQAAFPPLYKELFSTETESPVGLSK

For test [20], the target named is Estrogen receptor (Homo sapiens) (UniProt P03372). The test is described as follows: qHTS assay for small molecule antagonists of estrogen receptor alpha signaling (AID 588513; active means well fitted curve in the direction sought with a large enough effect in the signal ratio, with a control signal flat, not every such curve was filed as active; the % refers to the signal ratio; further: on the % scale 0 is the no-effect control and ±100 the full control effect). Summed up:
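Cells were plated at 5000/well and incubated 4 h at 37 C. Compounds were added as 1:2 dilution series, duplicates. 17-beta-estradiol (0.5nM final) was added for 18 h before CCF4 detection.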

Sequence of Glucocorticoid receptor (Homo sapiens) (P04150 whole entry, looked up): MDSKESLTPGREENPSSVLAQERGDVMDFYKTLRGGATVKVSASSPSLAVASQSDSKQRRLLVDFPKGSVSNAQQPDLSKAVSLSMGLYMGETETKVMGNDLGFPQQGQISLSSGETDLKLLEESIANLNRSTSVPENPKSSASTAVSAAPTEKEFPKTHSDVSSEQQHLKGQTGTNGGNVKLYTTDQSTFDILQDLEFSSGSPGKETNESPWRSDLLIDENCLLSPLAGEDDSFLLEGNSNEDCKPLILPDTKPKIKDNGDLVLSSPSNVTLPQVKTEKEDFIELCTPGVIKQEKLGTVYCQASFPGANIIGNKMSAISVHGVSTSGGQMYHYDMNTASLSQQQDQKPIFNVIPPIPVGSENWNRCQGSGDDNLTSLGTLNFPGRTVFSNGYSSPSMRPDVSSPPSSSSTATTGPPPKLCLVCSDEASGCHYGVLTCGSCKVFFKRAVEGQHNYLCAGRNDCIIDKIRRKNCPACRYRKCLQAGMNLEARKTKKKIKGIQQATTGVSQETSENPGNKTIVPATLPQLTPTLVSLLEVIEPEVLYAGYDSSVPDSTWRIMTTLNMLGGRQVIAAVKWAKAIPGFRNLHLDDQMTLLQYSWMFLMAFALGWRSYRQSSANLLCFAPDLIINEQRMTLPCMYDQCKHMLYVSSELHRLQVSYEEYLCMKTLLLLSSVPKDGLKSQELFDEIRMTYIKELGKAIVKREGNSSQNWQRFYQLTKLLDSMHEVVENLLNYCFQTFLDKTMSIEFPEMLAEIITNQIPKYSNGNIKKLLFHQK
Sequence of Thyroid hormone receptor beta (Homo sapiens) (P10828 whole entry, looked up): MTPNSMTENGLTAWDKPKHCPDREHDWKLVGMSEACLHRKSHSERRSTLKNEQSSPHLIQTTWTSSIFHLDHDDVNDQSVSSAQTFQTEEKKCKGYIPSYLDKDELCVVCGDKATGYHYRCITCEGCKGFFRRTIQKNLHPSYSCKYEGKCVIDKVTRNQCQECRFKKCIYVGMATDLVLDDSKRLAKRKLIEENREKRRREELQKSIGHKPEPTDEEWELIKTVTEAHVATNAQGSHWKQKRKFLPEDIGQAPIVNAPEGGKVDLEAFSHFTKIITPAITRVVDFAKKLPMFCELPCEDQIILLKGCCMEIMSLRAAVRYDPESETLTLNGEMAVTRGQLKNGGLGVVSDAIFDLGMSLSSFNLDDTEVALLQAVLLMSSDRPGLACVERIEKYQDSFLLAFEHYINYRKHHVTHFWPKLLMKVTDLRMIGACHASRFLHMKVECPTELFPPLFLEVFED
Sequence of Bile acid receptor (Homo sapiens) (Q96RI1 whole entry, looked up): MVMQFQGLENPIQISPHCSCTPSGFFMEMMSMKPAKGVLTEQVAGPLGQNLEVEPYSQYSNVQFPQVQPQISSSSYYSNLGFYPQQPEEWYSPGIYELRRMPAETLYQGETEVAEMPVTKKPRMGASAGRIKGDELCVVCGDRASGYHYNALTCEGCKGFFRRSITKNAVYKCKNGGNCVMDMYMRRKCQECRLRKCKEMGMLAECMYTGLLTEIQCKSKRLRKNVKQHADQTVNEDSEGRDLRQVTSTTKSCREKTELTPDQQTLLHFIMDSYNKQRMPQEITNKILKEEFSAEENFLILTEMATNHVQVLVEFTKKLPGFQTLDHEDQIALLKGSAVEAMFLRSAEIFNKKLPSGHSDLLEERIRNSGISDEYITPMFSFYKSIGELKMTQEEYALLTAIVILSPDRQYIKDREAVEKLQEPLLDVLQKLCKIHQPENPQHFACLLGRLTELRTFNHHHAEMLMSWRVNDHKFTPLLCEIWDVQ
Sequence of Tumor necrosis factor (Homo sapiens) (P01375 whole entry, looked up): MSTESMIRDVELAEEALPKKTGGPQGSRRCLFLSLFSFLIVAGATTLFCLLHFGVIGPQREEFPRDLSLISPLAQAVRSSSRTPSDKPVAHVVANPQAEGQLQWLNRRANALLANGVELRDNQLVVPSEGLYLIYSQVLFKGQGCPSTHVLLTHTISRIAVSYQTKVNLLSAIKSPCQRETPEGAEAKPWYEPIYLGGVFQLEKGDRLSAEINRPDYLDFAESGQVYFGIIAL
Sequence of Estrogen receptor (Homo sapiens) (P03372 whole entry, looked up): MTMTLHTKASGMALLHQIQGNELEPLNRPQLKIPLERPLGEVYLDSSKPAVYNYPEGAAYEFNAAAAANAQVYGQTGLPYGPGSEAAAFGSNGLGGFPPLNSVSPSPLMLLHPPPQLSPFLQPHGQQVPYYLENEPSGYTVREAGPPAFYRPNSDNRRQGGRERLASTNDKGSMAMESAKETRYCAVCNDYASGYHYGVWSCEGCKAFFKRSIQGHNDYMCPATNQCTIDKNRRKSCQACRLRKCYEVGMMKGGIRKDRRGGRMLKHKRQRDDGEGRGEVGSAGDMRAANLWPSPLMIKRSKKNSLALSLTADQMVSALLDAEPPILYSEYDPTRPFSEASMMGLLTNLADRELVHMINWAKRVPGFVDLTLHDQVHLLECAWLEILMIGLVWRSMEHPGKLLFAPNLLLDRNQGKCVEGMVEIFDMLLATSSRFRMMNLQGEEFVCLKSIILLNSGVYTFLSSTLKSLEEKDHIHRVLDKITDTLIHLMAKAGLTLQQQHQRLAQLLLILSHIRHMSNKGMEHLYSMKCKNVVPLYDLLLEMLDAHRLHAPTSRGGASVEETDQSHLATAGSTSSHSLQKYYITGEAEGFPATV
Sequence of Vitamin D3 receptor (Homo sapiens) (P11473 whole entry, looked up): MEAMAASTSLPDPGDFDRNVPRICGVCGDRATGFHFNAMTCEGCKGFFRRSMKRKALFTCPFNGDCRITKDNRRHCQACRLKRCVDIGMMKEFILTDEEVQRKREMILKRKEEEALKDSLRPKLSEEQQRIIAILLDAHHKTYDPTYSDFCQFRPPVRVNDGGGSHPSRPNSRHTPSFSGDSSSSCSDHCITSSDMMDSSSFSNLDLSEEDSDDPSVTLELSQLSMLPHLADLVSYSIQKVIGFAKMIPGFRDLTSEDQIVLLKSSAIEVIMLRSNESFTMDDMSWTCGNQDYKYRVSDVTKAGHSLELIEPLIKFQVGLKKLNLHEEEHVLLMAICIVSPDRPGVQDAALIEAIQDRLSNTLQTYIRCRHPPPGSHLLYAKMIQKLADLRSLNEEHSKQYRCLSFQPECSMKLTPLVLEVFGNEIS

Consider `O=[N+]([O-])c1ccccc1O`, for which the Potency result in test [1], in test [4], in [5], in [7], in test [9] and in test [11] was “inactive” each time. Also, the values for the activation in [2] and in test [10] were 0.494% (inactive) and 0.0323% (inactive), respectively. In addition, the result in test [3] and in test [8] was inactive. In addition, the activity change % (negative = inhibition) in test [6] is -16.2% (inactive).

As for `ClCCCCl`, the Potency result in [1], in [7], in test [19] and in test [11] was “inactive” each time. The activation in test [12] is 1.98% (inactive); in [2], -8% (inactive); in test [18], 0.207% (inactive); in [10], -1.95% (inactive). For the same compound, the compound was classed as inactive in test [13], in test [15], in test [16], in [17] and in test [8]. In test [14], the max response stood at 23.7%. Moreover, in test [6], the activity change % (negative = inhibition) was 17.8% (inactive).

On to `Cc1ccc(N)cc1Cl`, for which the Potency entry in test [1], in test [20], in test [4], in test [5], in test [7] and in test [9] was “inactive” in each case. Moreover, in test [11], the Potency entry was “inactive”. For the same compound, the call in test [16], in test [17] and in [8] was inactive. For the same compound, the activation in [18] is -0.096% (inactive).

`C1CC2OC2CC1C1CO1` (centres undefined): the Potency entry in [1], in test [4], in test [5], in test [7] and in test [9] was “inactive” in each case. For the same compound, the activation in [12] was -0.198% (inactive); in [18], -0.692% (inactive) and -2.3% (inactive). The call in [13], in [15], in [16] and in test [8] was inactive. Moreover, the max response in test [14] was found to be 13.2%. For the same compound, the activity change % (negative = inhibition) in test [6] was 7.88% (inactive).

As for `CC(C)C#N`, the Potency result in test [1], in [4], in [5], in [7], in test [9] and in test [19] was “inactive” throughout. The Potency entry in test [11] was “inactive”. Further, the activation in test [2] is 1.53% (inactive); in [18] it was -0.872% (inactive); in [10], 0.256% (inactive). In addition, the compound was classed as inactive in [13], in test [15] and in [16]. Besides, the max response in test [14] was -11.5%. Also, in [6], the activity change % (negative = inhibition) was -3.27% (inactive).

As for `Brc1cccc(-c2ccccc2)c1`, the Potency result in test [1], in [20], in test [5], in [7] and in [19] was “inactive” throughout. The activation was -2.22% (inactive) in test [12], -4.94% (inactive) in test [2], -1.09% (inactive) in [18] and -0.116% (inactive) in test [10]. Besides, the outcome in [17] and in test [8] was inactive. Also, in test [6], the activity change % (negative = inhibition) is 0.106% (inactive).

On to `Cc1cccc(C)c1N`, for which the Potency entry in test [1], in test [20], in test [5], in test [7] and in test [19] was “inactive” throughout. In addition, the activation in test [12] was -1.75% (inactive); in test [2] it was 0.219% (inactive); in [18], -1.09% (inactive); in test [10], 1.32% (inactive). Besides, the call in [13] and in test [15] was inactive. In addition, the max response in [14] stood at 17.3%. In addition, in test [6], the activity change % (negative = inhibition) is -2.91% (inactive).

As to `CN(C)C(=O)Nc1ccc(Cl)cc1`, the Potency entry in [1], in test [4], in [5], in test [7], in test [9] and in test [19] was “inactive” in each case. The Potency result in test [11] was “inactive”. The activation in test [12] was 0.657% (inactive) and 0.9% (inactive); in [2] it was 8.83% (inactive) and -10.8% (inactive); in test [18] it was 2.75% (inactive) and -0.215% (inactive); in test [10], 1.83% (inactive) and 5.75% (inactive). Further, the compound was called inactive in test [3], in test [13], in test [15], in test [16], in test [17] and in test [8]. The max response in [14] was -2.77% and 22.5%. For the same compound, the activity change % (negative = inhibition) in test [6] was -0.766% (inactive).
